The values that follow come from PubChem BioAssay AID626 (Vanderbilt High Throughput Screening Facility, 2007).

Hit rate of the full screen: of about 64,000 compounds, about 1,900 (3%) were called active. This is one part of a sample in which actives are shown more often than they occur. Unmarked numbers belong to inactive results.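 How the source made its calls: active means fluorescence rise, raw or as B-score row- and column-corrected plate score, outside the 99.7% band of its plate's samples, either direction; inactive means the rest.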

In the experiment the test system is Muscarinic acetylcholine receptor M1. Description: direct activation of M1 receptor calcium signal – CHO-M1 cells, Fluo-4 calcium, agonist mode, primary screen (AID 626). The following applies: Fluo-4 calcium fluorescence, at 10 µM, active compounds read high.
For the compound `CCSc1ncnc2c(C#N)c3n(c12)CCCCC3`, the B-score was -0.0416.

As for `CN1CCN(CC(=O)Nc2sc3c(c2C#N)CCC(C(C)(C)C)C3)CC1` (stereo not drawn), the B-score is -0.211.

Turning to `NC(=S)c1ccc(C(N)=S)o1`, the B-score was 2.43.

With `Cc1nc2ccc(S(=O)(=O)NC(C(=O)N3CCCCCC3)C(C)C)cc2s1` (stereo not drawn), the B-score is 0.688.

Turning to `CCCCCNC(=O)Cc1ccc(OC)cc1`, the B-score is 1.29.

`COc1ccccc1NC1=NC2(CCCC2)N=C(N)N1`: the B-score is 0.458.

As for `CN1C(C)(C)CC(NC(=O)CCC(=O)NC2CC(C)(C)N(C)C(C)(C)C2)CC1(C)C`, the B-score is -0.271.

`Cc1ccc(-n2ncc3c(N4CCN(c5ccc(F)cc5)CC4)ncnc32)c(C)c1`: the B-score is -0.824.

On to `CCOC(=O)N1CCC(C(N)=O)CC1`, for which the B-score was -0.221.

For `CCOC(=O)C1CCCN(Cc2nc(N)nc(Nc3ccc(C)cc3)n2)C1` (stereo not drawn), the B-score is 35.2 (active).

With `O=C(Nc1ccccc1N1CCCCC1)c1cccc(F)c1`, the B-score is 0.341.

As to `CCC(=O)N(Cc1cc2cc(OC)ccc2[nH]c1=O)c1ccccc1C`, the B-score was -0.55.

Regarding `O=C(CCC(=O)OCC(F)(F)C(F)F)NCc1ccccc1`, the B-score is -1.45.

Turning to `CC(=O)Nc1ccc(NC(=O)CN2CCCC(C)C2)c(Cl)c1` (stereo not drawn), the B-score was 6.88 (active).

For `CCC(C)(C)n1nnnc1C(c1cccs1)N1CCN(Cc2ccccc2)CC1` (stereo not drawn), the B-score is 0.516.

Consider `O=C1NC(Nc2nc3ccccc3s2)(C(F)(F)F)C(=O)N1C1CCCCC1` (stereo not drawn), for which the B-score is -0.752.

Turning to `C=CCn1c2ccccc2c2nnc(SC(CC)C(=O)Nc3nc(C)c(C(=O)OCC)s3)nc21` (stereo not drawn), the B-score is 1.41.

Consider `CCN(CC)CCN1C(=O)C(=O)/C(=C(/O)c2ccc(OC)c(OC)c2)C1c1ccccn1` (stereo not drawn), for which the B-score is -0.817.

Consider `CCCC(=O)Nc1cccc(-c2cn3ccsc3n2)c1`, for which the B-score is -2.92 (active).

As for `CCc1ccc(N(CC)c2ncnc3nc[nH]c23)cc1`, the B-score was 0.205.

Consider `COc1cc(C(=O)Nc2oc(-c3ccccc3)c(-c3ccccc3)c2C#N)cc(OC)c1OC`, for which the B-score was 3.33 (active).

As to `COc1cc2c(cc1OC)C(c1ccc(C)o1)CC(=O)N2` (stereo not drawn), the B-score was 0.00289.

As for `Cc1cc(C)nc(SCc2nnc(SCC(=O)Nc3ncc(C)s3)n2Cc2ccco2)n1`, the B-score was 0.0432.

Turning to `O=S(=O)(N1CCOCC1)N1CCN(c2ccccc2F)CC1`, the B-score was 0.0546.

Consider `CCOC(=O)c1c(C)[nH]c(C(=O)NCc2ccccc2OC)c1C`, for which the B-score is 0.0421.

In the case of `Cc1nn2c(c1-c1ccccc1)N=C(c1ccco1)CC2c1ccccc1` (stereo not drawn), the B-score is 5.88 (active).

As for `COCC(C)n1c(SCc2ccc(C(=O)OC)o2)nc2ccccc2c1=O` (stereo not drawn), the B-score is 1.47.

For `COC(=O)c1ccc(N(CC(=O)NC2CCCC2)C(=O)CNC(=O)c2ccco2)cc1`, the B-score was -0.016.
